Data on 14 molecules can be found in PubChem BioAssay (Tox21).

Assay [1] is described as follows: qHTS assay to test for compound auto fluorescence at 535 nm (green) in HEK293 cells (AID 720680).
Assay [2] is described as follows: qHTS assay to test for compound auto fluorescence at 460 nm (blue) in HEK293 cell free culture (AID 720681). Put shortly: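 Compounds were added to cell-free DMEM with 10% FBS and fluorescence read directly. The blue channel used 405 nm excitation and 460 nm emission, with triamterene as the reference fluorophore.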
A short description of assay [3]: qHTS assay to test for compound auto fluorescence at 535 nm (green) in HEK293 cell free culture (AID 720682). Put shortly:
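Cell-free medium (DMEM, 10% FBS) receives compound or DMSO by pintool. Plate read directly at Ex 485/Em 535 nm. Signal converted to fluorescein equivalency.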

Assay [4] is described as follows: qHTS assay to test for compound auto fluorescence at 590 nm (red) in HEK293 cell free culture (AID 720683). Put shortly: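 Cell-free wells of DMEM with 10% FBS received compound, and intrinsic fluorescence was read at excitation/emission 540/590 nm. Values expressed as equivalence to Rose Bengal sodium.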
A short description of assay [5]: qHTS assay to test for compound auto fluorescence at 590 nm (red) in HepG2 cell free culture (AID 720684). Put shortly: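 Rose Bengal sodium served as the reference for red signal. Test compounds were dispensed into serum-containing MEM (10% FBS) without cells, and plates were read at 540/590 nm.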
Assay [6] is described as follows: qHTS assay to test for compound auto fluorescence at 460 nm (blue) in HepG2 cell free culture (AID 720685). Put shortly:
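Cell-free plates of MEM plus 10% FBS received 23 nL compound or DMSO vehicle; blue-channel (405/460 nm) intensity scored against triamterene as reference fluorophore.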

A short description of assay [7]: qHTS assay to test for compound auto fluorescence at 535 nm (green) in HepG2 cell free culture (AID 720686).
The nature of assay [8]: qHTS assay to test for compound auto fluorescence at 460 nm (blue) in HepG2 cells (AID 720687). The gist of the method:
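HepG2 cells in MEM with 10% FBS, attached overnight at 37 C, were exposed to compound or DMSO for 1 hr at 37 C, 5% CO2. Blue fluorescence was read at 405/460 nm, with triamterene as reference fluorophore.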

Assay [9] addresses Glucocorticoid receptor (Homo sapiens) (UniProt P04150). The experiment in a line: qHTS assay to identify small molecule antagonists of the glucocorticoid receptor (GR) signaling pathway (AID 720692; active = well fitted inhibition curve with a large enough effect in the signal ratio in the repeat runs, not every such curve was filed as active; the % refers to the signal ratio). The gist of the method: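 In a 1536-well cell format, compounds were added 4 h after seeding GR-bla HeLa cells, together with dexamethasone at 5 nM final; reporter activity was measured by FRET-substrate fluorescence following 18 h at 37 C.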

Assay [10] can be described thus: qHTS assay for identifying genotoxic compounds that show differential cytotoxicity against isogenic chicken DT40 cell lines with known DNA damage response pathways - wild type cell line (AID 743012). Note: nearly all actives have a fitted effect of over 60% in size. Note: potency is the fitted concentration of half-maximal effect. Put shortly: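 Viability of DNA repair-proficient chicken DT40 cells was assessed by CellTiter-Glo luminescence following 40 h compound exposure at 37 C/5% CO2.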
Assay [11] can be described thus: qHTS assay for identifying genotoxic compounds that show differential cytotoxicity against isogenic chicken DT40 cell lines with known DNA damage response pathways - Rev3 mutant cell line (AID 743014). Note: nearly all actives have a fitted effect of over 55% in size. Note: potency is the fitted concentration of half-maximal effect.
Assay [12] can be described thus: qHTS assay for identifying genotoxic compounds that show differential cytotoxicity against isogenic chicken DT40 cell lines with known DNA damage response pathways - Rad54/Ku70 mutant cell line (AID 743015). Note: nearly all actives have a fitted effect of over 60% in size. Note: potency is the fitted concentration of half-maximal effect.
Assay [13] in a line: qHTS assay to identify small molecule antagonists of the androgen receptor (AR) signaling pathway - cell viability counter screen (AID 743033; note: nearly all actives have a fitted effect of over 45% in size).
Assay [14] in a line: qHTS assay to identify small molecule antagonists of the androgen receptor (AR) signaling pathway using the MDA cell line - cell viability counter screen (AID 743041; note: nearly all actives have a fitted effect of over 45% in size). Put shortly:
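Cytotoxicity counter screen: MDA-kb2 AR-luc cells, compound + R1881, 16 h, 37C, 0% CO2; CellTiter-Fluor added at 15.5 h, fluorescence read after 30 min.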

Assay [15] is described as follows: qHTS assay to identify small molecule antagonists of the glucocorticoid receptor (GR) signaling pathway - cell viability counter screen (AID 720693). Note: nearly all actives have a fitted effect of over 55% in size.
Assay [16] concerns the target Androgen receptor (Homo sapiens) (UniProt P10275). Description: qHTS assay to identify small molecule antagonists of the androgen receptor (AR) signaling pathway (AID 743035; active = well fitted inhibition curve with a large enough effect in the signal ratio in the repeat runs, not every such curve was filed as active; the % refers to the signal ratio). Put shortly:
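Reporter HEK293 cells were exposed to compounds and R1881 overnight (16 h, 37C); beta-lactamase activity was then quantified by FRET fluorescence.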

Assay [17] shares this target. Description: qHTS assay to identify small molecule agonists of the androgen receptor (AR) signaling pathway using the MDA cell line (AID 743040; note: nearly all actives have a fitted effect of over 20% in size). The gist of the method:
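Luciferase read-out, ONE-Glo, 30 min RT. Cells: MDA-kb2 AR-luc, MMTV promoter with AR and GR response elements. Compound exposure 16 h, 37C, 0% CO2, after 5 h pre-incubation. qHTS agonist mode.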

Assay [18] shares this target. Description: qHTS assay to identify small molecule antagonists of the androgen receptor (AR) signaling pathway using the MDA cell line (AID 743042; note: nearly all actives have a fitted effect of over 55% in size). Put shortly: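 MDA-kb2 breast carcinoma cells carrying MMTV-luciferase (AR/GR responsive) were co-treated with compounds and the agonist R1881 for 16 h at 37C. Inhibition read as ONE-Glo luminescence; CellTiter-Fluor fluorescence measured in parallel for cytotoxicity.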

The target in assay [19] is Glucocorticoid receptor (Homo sapiens) (UniProt P04150). Description: qHTS assay to identify small molecule agonists of the glucocorticoid receptor (GR) signaling pathway (AID 720691; active = well fitted activation curve with a large enough effect in the signal ratio in the repeat runs, not every such curve was filed as active; the % refers to the signal ratio). The gist of the method: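 Compounds in DMSO, alongside positive controls, were added to GR-bla HeLa reporter cells and incubated 18 h at 37 C; GRE-driven beta-lactamase was detected by fluorescence after 2 h with FRET substrate at room temperature.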
Chain of Glucocorticoid receptor (Homo sapiens) (P04150 whole entry, looked up): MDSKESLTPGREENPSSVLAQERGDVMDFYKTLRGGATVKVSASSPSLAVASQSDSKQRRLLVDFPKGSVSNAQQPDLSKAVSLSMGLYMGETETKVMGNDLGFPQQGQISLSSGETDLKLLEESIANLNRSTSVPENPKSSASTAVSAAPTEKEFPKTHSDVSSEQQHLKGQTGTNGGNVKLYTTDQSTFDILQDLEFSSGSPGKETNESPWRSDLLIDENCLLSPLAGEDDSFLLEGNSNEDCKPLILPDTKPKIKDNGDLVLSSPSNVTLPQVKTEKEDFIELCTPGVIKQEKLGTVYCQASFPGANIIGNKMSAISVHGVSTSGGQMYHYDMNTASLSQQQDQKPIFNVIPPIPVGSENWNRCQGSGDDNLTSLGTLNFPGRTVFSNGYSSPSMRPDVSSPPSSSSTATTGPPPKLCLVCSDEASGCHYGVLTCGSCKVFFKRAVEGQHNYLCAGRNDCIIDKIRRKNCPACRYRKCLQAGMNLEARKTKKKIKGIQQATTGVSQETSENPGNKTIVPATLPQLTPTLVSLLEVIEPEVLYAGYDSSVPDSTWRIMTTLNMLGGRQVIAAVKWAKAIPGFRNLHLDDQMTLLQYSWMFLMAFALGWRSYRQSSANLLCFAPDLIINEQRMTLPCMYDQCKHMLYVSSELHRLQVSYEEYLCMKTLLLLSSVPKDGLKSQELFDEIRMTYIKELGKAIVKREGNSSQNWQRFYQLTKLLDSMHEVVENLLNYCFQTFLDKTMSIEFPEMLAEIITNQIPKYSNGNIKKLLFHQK

In assay [20] the target is Androgen receptor (Homo sapiens) (UniProt P10275). Description: qHTS assay to identify small molecule agonists of the androgen receptor (AR) signaling pathway (AID 743036; active = well fitted activation curve with a large enough effect in the signal ratio in the repeat runs, with a control signal flat, not every such curve was filed as active; the % refers to the signal ratio). The gist of the method: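 AR-bla HEK293 cells, 2,000/well; 4 h preincubation 37C/5% CO2; compound (DMSO) 16 h at 37C; LiveBLAzer B/G FRET substrate 2 h RT; fluorescence intensity read-out.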
Chain of Androgen receptor (Homo sapiens) (P10275 whole entry, looked up): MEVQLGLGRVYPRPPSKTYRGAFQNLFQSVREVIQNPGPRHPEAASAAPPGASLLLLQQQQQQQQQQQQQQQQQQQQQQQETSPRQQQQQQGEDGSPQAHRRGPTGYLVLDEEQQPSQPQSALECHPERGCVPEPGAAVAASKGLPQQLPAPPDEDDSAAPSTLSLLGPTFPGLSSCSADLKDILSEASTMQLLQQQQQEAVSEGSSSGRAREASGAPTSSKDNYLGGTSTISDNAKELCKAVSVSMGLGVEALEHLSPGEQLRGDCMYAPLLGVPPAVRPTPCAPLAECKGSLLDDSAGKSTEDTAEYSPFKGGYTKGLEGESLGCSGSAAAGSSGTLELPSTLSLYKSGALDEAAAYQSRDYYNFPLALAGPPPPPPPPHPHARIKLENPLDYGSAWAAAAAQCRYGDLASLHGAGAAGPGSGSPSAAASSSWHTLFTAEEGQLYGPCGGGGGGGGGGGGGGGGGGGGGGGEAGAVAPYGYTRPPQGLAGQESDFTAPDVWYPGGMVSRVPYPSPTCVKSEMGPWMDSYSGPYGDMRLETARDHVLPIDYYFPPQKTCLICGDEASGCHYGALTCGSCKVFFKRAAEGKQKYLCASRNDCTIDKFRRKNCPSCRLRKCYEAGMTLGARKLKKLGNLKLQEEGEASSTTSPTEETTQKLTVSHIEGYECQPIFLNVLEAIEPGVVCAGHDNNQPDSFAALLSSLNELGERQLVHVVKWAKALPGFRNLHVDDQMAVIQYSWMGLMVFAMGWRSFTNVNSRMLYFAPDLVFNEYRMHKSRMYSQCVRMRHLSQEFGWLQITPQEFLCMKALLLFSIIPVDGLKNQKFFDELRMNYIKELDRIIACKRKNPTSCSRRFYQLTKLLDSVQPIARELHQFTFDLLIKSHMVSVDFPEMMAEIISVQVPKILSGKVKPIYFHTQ

A number with no mark means an inactive call. Records with an inconclusive call do not appear. The source made the active and inactive calls. Unless noted, calls come from the whole dose curve; as a rule, active = well fitted curve in the direction sought with a large enough effect in the repeat runs; inconclusive = weak or mixed curves; inactive = no such curve, though single readings can be large; an effect the other way counts as inactive or inconclusive.
% is set by controls: 0 for no effect and ±100 for the full control effect.

Regarding `C[C@@H](O)[C@H]1C(=O)N2C(C(=O)O)=C(SCCN=CN)C[C@H]12`, the fluorescence, % of fluorescein in assay [1] was 0.0698% [at 18.6 µM]. The fluorescence, % of fluorescent control is 1.12% [at 18.6 µM] in assay [2], -0.0922% [at 18.6 µM] in [4], 1.1% [at 18.6 µM] in assay [6] and 0.982% [at 18.6 µM] in [8]. In addition, the activity change in assay [3] is -0.0504% [at 18.6 µM]. Moreover, the fluorescence, % of Rose Bengal in assay [5] was 0.208% [at 18.6 µM]. In addition, the fluorescence, % of fluorescein control in [7] is 0.0651% [at 18.6 µM]. Besides, the molecule was called inactive in assay [9]. Besides, the Potency result in [10], in assay [11], in assay [12], in assay [13] and in [14] was “inactive” in each case.
Consider `CC(C(=O)O)c1ccc2c(c1)CC(=O)c1ccccc1S2` (stereo not drawn), for which the call in [1], in assay [2], in assay [3], in assay [4], in assay [5] and in assay [6] was inactive. Besides, the outcome in [7], in [8], in assay [9], in assay [15] and in assay [17] was inactive. Moreover, the Potency entry in assay [10], in assay [11], in [13], in assay [16], in assay [14] and in assay [18] was “inactive” each time.
Turning to `Cc1cccc2nccnc12`, the result in [1], in assay [2], in [3], in assay [4], in [5] and in assay [6] was inactive. Also, the call in assay [7], in [8] and in assay [15] was inactive. Further, the Potency entry in [19], in assay [11], in assay [12] and in assay [13] was “inactive” in each case.
As for `C[Si](C)(C)C`, the call in [1], in assay [2], in assay [3], in assay [4], in assay [5] and in assay [6] was inactive. Also, the result in assay [7], in assay [8], in [9] and in assay [15] was inactive. Also, the Potency entry in [10], in assay [11], in [12], in assay [13] and in assay [14] was “inactive” in each case.
On to `C=C(C)C(=O)OCCNC(C)(C)C`, for which the molecule was classed as inactive in assay [1], in assay [2], in [3], in [4], in [5] and in assay [6]. Further, the call in assay [7], in assay [8], in assay [9] and in [15] was inactive. Further, the Potency entry in assay [10], in assay [13] and in [14] was “inactive” in each case.
For the molecule `O=C(O)CCSSCCC(=O)O`, the molecule was called inactive in assay [1], in [2], in assay [3], in assay [4], in [5] and in assay [6]. Further, the result in [7], in assay [8], in [9], in assay [15], in [20] and in assay [17] was inactive. The Potency result in assay [10], in assay [11], in assay [12], in [13], in assay [16] and in [14] was “inactive” in each case. In addition, the Potency entry in assay [18] is “inactive”.
As to `CC(C)CCCC(C)(C)O`, the molecule was classed as inactive in [1], in [2], in [3], in assay [4], in assay [5] and in assay [6]. The molecule was called inactive in [7], in assay [8] and in assay [15]. Besides, the Potency result in assay [10], in assay [11], in [12], in assay [13] and in [14] was “inactive” throughout.
With `N#Cc1ccc(C(=O)O)cc1`, the molecule was called inactive in [1], in assay [2], in [3], in [4], in [5] and in [6]. The outcome in [7], in [8], in assay [15], in assay [20] and in assay [17] was inactive. Besides, the Potency in [11] was 30.6 µM (active); in assay [12] it was 61.1 µM (active). The Potency result in assay [13], in assay [16], in assay [14] and in assay [18] was “inactive” each time.
Regarding `COc1ccc(Br)c(C)c1`, the molecule was called inactive in assay [1], in [2], in [3], in assay [4], in assay [5] and in [6]. For the same molecule, the outcome in assay [7], in assay [8] and in [15] was inactive. In addition, the Potency result in [10], in assay [11], in assay [12] and in [13] was “inactive” throughout.
With `COc1cc2c(cc1OC)[C@@H]1CC(=O)[C@@H](CC(C)C)CN1CC2`, the result in [1], in [2], in assay [3], in assay [4], in assay [5] and in [6] was inactive. Also, the result in [7] and in [8] was inactive. Also, the figures for the Potency in [10] and in assay [11] were 23.7 µM (active) and 21.1 µM (active), respectively. Besides, the Potency result in assay [13] was “inactive”.
Regarding `CC(=O)c1ccc2c(c1)Cc1ccccc1-2`, the outcome in assay [1], in [2], in assay [3], in [4], in assay [5] and in assay [6] was inactive. Moreover, the result in [7], in assay [8] and in assay [15] was inactive. Besides, the Potency result in [11], in [12], in [13] and in assay [14] was “inactive” throughout.
As for `OCCC(F)(F)C(F)(F)C(F)(F)C(F)(F)C(F)(F)C(F)(F)C(F)(F)C(F)(F)F`, the outcome in assay [1], in assay [2], in assay [3], in [4], in assay [5] and in assay [6] was inactive. For the same molecule, the outcome in assay [7], in [8], in [15], in assay [20] and in assay [17] was inactive. Moreover, the Potency entry in [10], in [11], in assay [12], in assay [13], in assay [14] and in assay [18] was “inactive” each time.
With `CCOC(=O)c1ncn2c1CN(C)C(=O)c1cc(F)ccc1-2`, the molecule was classed as inactive in assay [1], in assay [2], in [3], in assay [4], in assay [5] and in assay [6]. Moreover, the outcome in [7], in assay [8], in [15], in assay [20] and in assay [17] was inactive. For the same molecule, the Potency result in assay [10], in assay [11], in [12], in [13], in assay [16] and in assay [14] was “inactive” in each case. Besides, the Potency result in assay [18] was “inactive”.
Consider `C=CC(OCC)OCC`, for which the molecule was called inactive in assay [1], in [2], in assay [3], in assay [4], in assay [5] and in assay [6]. In addition, the result in assay [7], in assay [8] and in assay [15] was inactive. Further, the Potency entry in assay [10], in assay [11], in [12], in [13] and in assay [14] was “inactive” in each case.
